# Results reported in the supplement of paper PMC10849652.
# Targets with a hit are over-represented here; the source holds about 8,800 in all. About 0.5% of all pairs of compound and target were hits. A number with no mark means an inactive call.
# Key:
# Assay in all cases: log2 fold change, soluble protein after heating vs DMSO (PISA); higher = thermal stabilisation; K562 lysate, 10 uM; active = over 0.2 and 3.5 SD of the protein, either way, in both replicates (recomputed)
# [1] = compound: CS(=O)(=O)CCNCc1ccc(-c2ccc3ncnc(Nc4ccc(OCc5cccc(F)c5)c(Cl)c4)c3c2)o1 [lapatinib]
# Procedure, shortened: (§1)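 Soluble protein was defined as the supernatant remaining after 21,000xg for 90 min, following pooling of heated aliquots and adjustment to 0.5% NP-40 at 4°C. Before that, crude K562 extract at 1 mg/mL protein in PBS pH 7.4 with 1 mM MgCl2 was treated with 10 μM compound for 30 min and heated for 3 min across 48°C-58°C. Quantification used TMTpro 16plex LC-MS/MS with channel sums equalised, and values are log-two fold changes in thermal stability relative to solvent controls from duplicates.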
# [2] = compound: CS(=O)(=O)N1CCN(Cc2cc3nc(-c4cccc5[nH]ncc45)nc(N4CCOCC4)c3s2)CC1 [pictilisib]
# Procedure, shortened: as §1
# [3] = compound: C[C@@H](Oc1cc(-c2cnn(C3CCNCC3)c2)cnc1N)c1c(Cl)ccc(F)c1Cl [crizotinib]
# Procedure, shortened: as §1
# [4] = compound: C[C@H](C1=CC=C(C=C1)C(=O)NC2=C3C=CNC3=NC=C2)N
# Procedure, shortened: as §1
# [5] = compound: C[C@H](Nc1ncnc2nc[nH]c12)c1cc2cccc(Cl)c2c(=O)n1-c1ccccc1 [duvelisib]
# Procedure, shortened: as §1
# [6] = compound: Cc1cc(Nc2cc(CN3CCOCC3)c3nc(C)c(Cc4ccc(Cl)cc4F)n3n2)n[nH]1 [gandotinib]
# Procedure, shortened: as §1
# [7] = compound: Cc1cc(Nc2cc(N3CCN(C)CC3)nc(Sc3ccc(NC(=O)C4CC4)cc3)n2)n[nH]1 [tozasertib]
# Procedure, shortened: as §1
# [8] = compound: Cc1ccc(-n2nc(C(C)(C)C)cc2NC(=O)Nc2ccc(OCCN3CCOCC3)c3ccccc23)cc1 [doramapimod]
# Procedure, shortened: as §1
# [9] = compound: Cc1ccc(NC(=O)c2ccc(CN3CC[C@H](N(C)C)C3)c(C(F)(F)F)c2)cc1Nc1nccc(-c2cncnc2)n1 [bafetinib]
# Procedure, shortened: as §1
# [10] = compound: Cc1cccc(CC(=O)N2CCc3c2ccc(-c2cn(C)c4ncnc(N)c24)c3F)n1
# Procedure, shortened: as §1
# UniProt Q9NWS6, sequence (Q9NWS6 whole entry, looked up): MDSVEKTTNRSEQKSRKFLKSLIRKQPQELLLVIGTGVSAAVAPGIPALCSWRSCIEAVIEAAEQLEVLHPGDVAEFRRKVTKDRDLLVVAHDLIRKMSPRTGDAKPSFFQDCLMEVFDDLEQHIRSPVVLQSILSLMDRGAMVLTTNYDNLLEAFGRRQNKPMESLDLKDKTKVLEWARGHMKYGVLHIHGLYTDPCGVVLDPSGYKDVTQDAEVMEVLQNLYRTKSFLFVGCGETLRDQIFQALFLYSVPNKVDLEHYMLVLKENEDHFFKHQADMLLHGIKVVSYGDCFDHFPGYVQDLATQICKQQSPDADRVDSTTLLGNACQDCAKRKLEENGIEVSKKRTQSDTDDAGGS
# UniProt Q86UY5, sequence (Q86UY5 whole entry, looked up): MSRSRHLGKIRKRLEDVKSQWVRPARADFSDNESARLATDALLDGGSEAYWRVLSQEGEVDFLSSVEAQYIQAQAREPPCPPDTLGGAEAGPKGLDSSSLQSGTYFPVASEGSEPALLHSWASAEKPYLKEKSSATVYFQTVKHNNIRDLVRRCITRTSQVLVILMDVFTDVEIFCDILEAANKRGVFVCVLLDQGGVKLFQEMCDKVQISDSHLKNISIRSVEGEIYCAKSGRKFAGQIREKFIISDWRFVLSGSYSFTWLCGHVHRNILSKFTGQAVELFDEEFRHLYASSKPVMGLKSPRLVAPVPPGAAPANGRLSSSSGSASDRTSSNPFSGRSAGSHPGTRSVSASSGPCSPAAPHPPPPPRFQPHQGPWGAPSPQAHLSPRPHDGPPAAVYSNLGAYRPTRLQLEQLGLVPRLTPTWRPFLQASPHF
# UniProt Q9UI10, sequence (Q9UI10 whole entry, looked up): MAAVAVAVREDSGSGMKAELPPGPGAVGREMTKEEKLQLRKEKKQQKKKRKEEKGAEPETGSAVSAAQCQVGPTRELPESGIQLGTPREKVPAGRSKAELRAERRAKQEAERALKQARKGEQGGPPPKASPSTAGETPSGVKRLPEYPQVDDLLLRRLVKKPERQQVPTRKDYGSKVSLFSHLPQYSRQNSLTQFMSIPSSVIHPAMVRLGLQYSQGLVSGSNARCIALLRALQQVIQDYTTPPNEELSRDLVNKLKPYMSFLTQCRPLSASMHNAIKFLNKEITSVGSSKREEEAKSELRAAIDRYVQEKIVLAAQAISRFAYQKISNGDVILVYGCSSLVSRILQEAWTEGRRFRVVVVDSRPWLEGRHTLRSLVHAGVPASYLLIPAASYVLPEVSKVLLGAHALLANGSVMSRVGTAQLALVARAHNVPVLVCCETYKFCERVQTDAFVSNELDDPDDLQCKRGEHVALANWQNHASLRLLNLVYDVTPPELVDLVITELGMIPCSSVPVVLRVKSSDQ
# UniProt Q15125, sequence (Q15125 whole entry, looked up): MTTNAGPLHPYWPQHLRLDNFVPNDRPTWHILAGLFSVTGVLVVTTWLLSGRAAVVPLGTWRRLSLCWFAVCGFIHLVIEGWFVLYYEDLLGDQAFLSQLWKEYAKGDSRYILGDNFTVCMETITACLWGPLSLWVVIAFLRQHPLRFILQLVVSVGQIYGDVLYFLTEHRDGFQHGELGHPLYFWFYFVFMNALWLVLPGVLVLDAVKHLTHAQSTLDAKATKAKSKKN
# UniProt Q09472, sequence (Q09472 whole entry, looked up): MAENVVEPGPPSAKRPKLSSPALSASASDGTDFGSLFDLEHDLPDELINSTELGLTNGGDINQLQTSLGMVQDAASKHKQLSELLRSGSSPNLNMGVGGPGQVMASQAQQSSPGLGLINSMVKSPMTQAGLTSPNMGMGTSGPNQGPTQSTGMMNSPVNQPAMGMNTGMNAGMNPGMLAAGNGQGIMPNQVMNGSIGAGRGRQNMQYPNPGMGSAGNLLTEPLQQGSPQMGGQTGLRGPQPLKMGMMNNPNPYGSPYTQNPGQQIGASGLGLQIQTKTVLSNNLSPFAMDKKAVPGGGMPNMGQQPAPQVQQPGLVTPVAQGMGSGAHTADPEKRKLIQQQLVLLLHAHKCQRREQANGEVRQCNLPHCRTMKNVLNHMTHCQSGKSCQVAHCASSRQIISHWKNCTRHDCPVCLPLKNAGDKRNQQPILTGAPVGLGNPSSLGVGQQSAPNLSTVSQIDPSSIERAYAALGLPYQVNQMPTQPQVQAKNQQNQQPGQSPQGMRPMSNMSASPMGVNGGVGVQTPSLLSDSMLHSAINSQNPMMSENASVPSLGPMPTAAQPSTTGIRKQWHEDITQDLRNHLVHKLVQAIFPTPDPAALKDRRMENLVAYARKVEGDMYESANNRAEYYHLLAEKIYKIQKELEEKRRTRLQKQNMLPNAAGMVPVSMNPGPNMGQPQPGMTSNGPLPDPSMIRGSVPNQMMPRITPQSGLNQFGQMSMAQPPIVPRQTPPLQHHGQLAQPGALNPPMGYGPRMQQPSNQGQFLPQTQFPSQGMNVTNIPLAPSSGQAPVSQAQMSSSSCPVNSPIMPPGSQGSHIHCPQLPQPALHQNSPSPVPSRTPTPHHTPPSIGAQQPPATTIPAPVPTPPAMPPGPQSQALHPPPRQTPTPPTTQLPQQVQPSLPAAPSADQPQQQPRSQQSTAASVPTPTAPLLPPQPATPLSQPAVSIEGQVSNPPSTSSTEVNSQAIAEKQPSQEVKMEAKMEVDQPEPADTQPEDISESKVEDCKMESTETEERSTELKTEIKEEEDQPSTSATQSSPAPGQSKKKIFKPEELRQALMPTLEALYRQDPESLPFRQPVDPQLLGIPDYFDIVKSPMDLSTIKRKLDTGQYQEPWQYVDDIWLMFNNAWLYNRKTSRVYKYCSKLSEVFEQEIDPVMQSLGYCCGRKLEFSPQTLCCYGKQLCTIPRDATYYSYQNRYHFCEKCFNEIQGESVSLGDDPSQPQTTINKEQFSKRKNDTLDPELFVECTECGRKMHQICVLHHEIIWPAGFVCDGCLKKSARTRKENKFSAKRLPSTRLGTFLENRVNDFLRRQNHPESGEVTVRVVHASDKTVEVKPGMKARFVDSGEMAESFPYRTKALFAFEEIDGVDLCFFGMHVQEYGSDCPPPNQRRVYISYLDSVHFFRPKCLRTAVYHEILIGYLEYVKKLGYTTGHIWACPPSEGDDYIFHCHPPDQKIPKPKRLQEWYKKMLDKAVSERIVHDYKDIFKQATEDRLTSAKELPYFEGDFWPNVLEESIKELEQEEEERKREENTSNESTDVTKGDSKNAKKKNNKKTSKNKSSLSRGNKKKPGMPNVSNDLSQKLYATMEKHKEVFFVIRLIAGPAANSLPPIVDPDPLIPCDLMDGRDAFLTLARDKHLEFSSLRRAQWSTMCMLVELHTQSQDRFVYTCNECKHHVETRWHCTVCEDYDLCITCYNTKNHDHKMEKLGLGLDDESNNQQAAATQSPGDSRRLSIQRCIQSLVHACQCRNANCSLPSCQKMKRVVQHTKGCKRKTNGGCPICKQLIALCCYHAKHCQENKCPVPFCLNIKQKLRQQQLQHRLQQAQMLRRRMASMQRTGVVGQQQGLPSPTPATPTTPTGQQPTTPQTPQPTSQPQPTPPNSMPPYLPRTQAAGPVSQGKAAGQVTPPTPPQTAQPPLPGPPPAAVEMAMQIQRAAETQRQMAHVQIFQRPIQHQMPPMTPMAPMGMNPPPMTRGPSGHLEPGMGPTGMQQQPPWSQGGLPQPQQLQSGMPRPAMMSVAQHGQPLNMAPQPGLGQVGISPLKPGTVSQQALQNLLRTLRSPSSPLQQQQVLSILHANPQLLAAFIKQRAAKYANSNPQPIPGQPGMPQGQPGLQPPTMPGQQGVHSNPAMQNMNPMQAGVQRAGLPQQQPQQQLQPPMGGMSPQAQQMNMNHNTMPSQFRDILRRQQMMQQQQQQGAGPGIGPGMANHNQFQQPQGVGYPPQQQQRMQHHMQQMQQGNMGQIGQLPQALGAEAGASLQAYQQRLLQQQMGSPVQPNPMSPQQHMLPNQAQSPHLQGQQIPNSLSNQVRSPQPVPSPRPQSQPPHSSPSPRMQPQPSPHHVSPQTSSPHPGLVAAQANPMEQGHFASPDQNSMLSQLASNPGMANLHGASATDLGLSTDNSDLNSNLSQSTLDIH
# UniProt Q8N6R0, sequence (Q8N6R0 whole entry, looked up): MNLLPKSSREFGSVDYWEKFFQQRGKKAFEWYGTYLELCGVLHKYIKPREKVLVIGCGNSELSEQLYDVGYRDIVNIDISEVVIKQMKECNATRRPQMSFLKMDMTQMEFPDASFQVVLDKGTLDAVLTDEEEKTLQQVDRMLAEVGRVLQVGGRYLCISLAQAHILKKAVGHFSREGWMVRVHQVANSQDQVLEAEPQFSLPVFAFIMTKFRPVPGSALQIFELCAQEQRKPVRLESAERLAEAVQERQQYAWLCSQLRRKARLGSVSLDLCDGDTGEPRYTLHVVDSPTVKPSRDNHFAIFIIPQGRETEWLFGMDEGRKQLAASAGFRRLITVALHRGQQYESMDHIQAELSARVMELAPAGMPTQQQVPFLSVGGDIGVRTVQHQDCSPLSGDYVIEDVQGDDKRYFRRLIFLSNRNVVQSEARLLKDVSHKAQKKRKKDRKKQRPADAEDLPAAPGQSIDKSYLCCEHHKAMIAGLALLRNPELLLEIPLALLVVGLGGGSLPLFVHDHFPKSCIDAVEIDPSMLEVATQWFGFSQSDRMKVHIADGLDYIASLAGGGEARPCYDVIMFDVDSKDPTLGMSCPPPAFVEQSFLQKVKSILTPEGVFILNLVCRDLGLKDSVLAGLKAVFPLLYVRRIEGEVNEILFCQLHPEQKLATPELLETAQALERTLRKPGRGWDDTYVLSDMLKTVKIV
# UniProt Q8IV48, sequence (Q8IV48 whole entry, looked up): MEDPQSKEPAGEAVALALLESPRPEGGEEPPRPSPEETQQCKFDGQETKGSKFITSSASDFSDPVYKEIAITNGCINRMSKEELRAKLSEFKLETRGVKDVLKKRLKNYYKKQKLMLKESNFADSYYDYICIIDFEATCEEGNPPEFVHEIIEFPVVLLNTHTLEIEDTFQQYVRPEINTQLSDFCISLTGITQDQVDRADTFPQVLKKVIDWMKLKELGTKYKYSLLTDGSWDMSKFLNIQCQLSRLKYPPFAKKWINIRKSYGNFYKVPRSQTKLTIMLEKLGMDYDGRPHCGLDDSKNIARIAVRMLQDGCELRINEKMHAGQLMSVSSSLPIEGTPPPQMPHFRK
Target,log2 fold change [1],log2 fold change [2],log2 fold change [3],log2 fold change [4],log2 fold change [5],log2 fold change [6],log2 fold change [7],log2 fold change [8],log2 fold change [9],log2 fold change [10]
EIF2B4 isoform 2 (UniProt Q9UI10),-0.041,0.007,-0.037,-0.021,-0.013,-0.048,-0.01,-0.012,-0.058,0.044
EP300 (UniProt Q09472),0.062,-0.078,0.047,-0.101,-0.037,-0.047,0.065,-0.016,0.044,0.089
FAM98A (UniProt Q8NCA5),0.001,-0.024,0.007,0.074,-0.024,-0.059,0.023,-0.015,0.012,0
EEF1AKNMT (UniProt Q8N6R0),-0.006,-0.046,-0.123,0.017,0.03,-0.133,-0.029,0.074,-0.014,-0.024
FAM118A (UniProt Q9NWS6),0.02,-0.006,-0.054,-0.09,0.019,0.002,-0.016,-0.013,-0.059,0.118
EBP (UniProt Q15125),-0.044,-0.004,0.07,-0.269 (active),-0.093,0.1,-0.016,-0.127,-0.011,0
FYN (UniProt P06241),0.007,-0.201,0.12,-0.092,-0.019,0.422 (active),0.054,-0.04,0.198,-0.057
FIGNL1 (UniProt Q6PIW4),0,-0.03,-0.078,-0.035,0.002,-0.071,0.003,-0.018,-0.024,0.007
FLAD1 (UniProt Q8NFF5),0.007,0.002,-0.024,0.021,0.05,0.044,-0.052,-0.02,-0.052,-0.05
FYCO1 isoform 4 (UniProt Q9BQS8),-0.005,-0.018,-0.018,-0.114,0.036,0.229,0.021,-0.009,-0.019,0.176
FKBP1A (UniProt P62942),-0.011,-0.031,0.005,-0.814 (active),0.074,0.266,-0.037,-0.04,-0.111,0.15
ERI1 (UniProt Q8IV48),0.037,-0.079,-0.017,0.047,-0.022,-0.123,-0.015,0.015,0.04,-0.051
DYNC1I2 isoform 5 (UniProt Q13409),-0.003,-0.017,-0.003,-0.004,-0.002,0.009,0.012,0.006,0.03,-0.003
FAM83A (UniProt Q86UY5),0.012,0.021,0.086,-0.142,-0.047,0.155,-0.013,0.195,-0.053,0.056
ERLIN1 (UniProt O75477),-0.041,-0.01,0.032,-0.094,-0.011,0.033,0.019,0.048,-0.027,0.03
